GSTO1 inh = blocks human GSTO1 in RBBP9 counter-screen. recombinant GSTO1, activity-based probe fluorescence polarization. inhibition, % at 5.96 µM. actives 1.1% (n = 300,000). AID 1974;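 active = inhibition above the campaign mean inhibition plus 3 SD, cut at about 35% in these data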;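 also: 0% = GSTO1-1 with DMSO and 100% = wells lacking GSTO1-1 enzyme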
LYPLA2 inh = counter-screen for PME1 inhibitors: inhibitors of human LYPLA2. O95372. recombinant LYPLA2, FP-Rh probe fluorescence polarization. inhibition, % at 5.9 µM. actives 0.38% (n = 320,000);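 active = inhibition above the screen-wide mean plus 3 SD, limit set per campaign, cut at about 26% in these data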;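 also: 0% = LYPLA2 with DMSO and 100% = wells lacking LYPLA2 enzyme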
Target sequence (O95372 whole entry, looked up): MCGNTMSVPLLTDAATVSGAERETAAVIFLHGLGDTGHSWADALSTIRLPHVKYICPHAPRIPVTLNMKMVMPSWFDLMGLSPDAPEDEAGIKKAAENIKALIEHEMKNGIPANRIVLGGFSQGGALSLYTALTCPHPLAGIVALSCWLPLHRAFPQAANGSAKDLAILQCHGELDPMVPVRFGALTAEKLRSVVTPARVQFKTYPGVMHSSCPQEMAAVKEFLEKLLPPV
PME-1 primary = blocks human protein phosphatase methylesterase 1; actives 0.53% (n = 320,000); Q9Y570; recombinant PME-1, FP-Rh probe fluorescence polarization; inhibition, % at 5.9 µM;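 active = inhibition above the campaign mean of all compounds plus 3 SD, cut at about 26% in these data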;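 also: competitive labeling of PME-1 active site by serine hydrolase directed probe; 0% = PME-1 with DMSO and 100% = wells lacking PME-1 enzyme; inhibitors block probe labeling so polarization falls and inhibition rises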
Fam108B counter = blocks mouse Fam108B hydrolase in RBBP9 counter-screen; recombinant Fam108B, FP-Rh probe fluorescence polarization; inhibition, % at 9.51 µM; actives 0.33% (n = 300,000); AID 1947;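 active = inhibition above the screen mean inhibition plus 3 SD, computed separately per campaign, cut at about 18% in these data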;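 also: inhibitors lower polarization as less probe binds the enzyme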
LYPLA1 counter = blocks human lysophospholipase 1, a PME1 counter-screen; recombinant LYPLA1, FP-Rh probe fluorescence polarization; inhibition, % at 5.9 µM; actives 0.16% (n = 320,000); AID 2174;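 active = inhibition above the mean of all tested compounds plus 3 SD, set per campaign, cut at about 14% in these data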;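 also: inhibitors block serine hydrolase probe labeling of LYPLA1 so polarization falls; 0% = enzyme with DMSO and 100% = wells lacking LYPLA1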
Target sequence (O75608 whole entry, looked up): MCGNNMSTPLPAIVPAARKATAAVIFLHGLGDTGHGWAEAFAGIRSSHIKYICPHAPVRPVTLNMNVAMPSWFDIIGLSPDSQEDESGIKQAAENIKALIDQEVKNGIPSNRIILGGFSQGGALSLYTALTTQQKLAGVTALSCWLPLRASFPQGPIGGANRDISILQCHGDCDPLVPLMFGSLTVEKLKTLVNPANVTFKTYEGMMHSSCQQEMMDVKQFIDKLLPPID
PAD4 FP inh = PAD4 (human) enzyme inhibition; inhibition, % at 6.36 µM; Q9UM07; AID 485272; actives 0.41% (n = 330,000); recombinant PAD4, RCA probe fluorescence polarization;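 active = percent inhibition above a cutoff equal to the mean of all tested compounds plus 3 SD, cut at about 15% in these data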;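 also: 0% = PAD4 with RCA probe and DMSO and 100% = probe without PAD4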
GSTO1 confirm = GSTO1 (human) inhibition, confirmation | actives 54% (n = 2,400) | AID 2176 | recombinant GSTO1, probe fluorescence polarization | inhibition, % at 5.96 µM | shares compounds with GSTO1 inh;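 active = inhibition above the primary screen's cutoff, its mean inhibition plus 3 SD, cut at about 35% in these data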;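 also: loss of polarization as inhibitors block binding of rhodamine sulfonate ester activity probe; 0% = GSTO1 with DMSO and 100% = wells lacking GSTO1 enzyme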
Starred values were filed as active, the others as inactive; / = no result shown. A selection: hits, their analogues and other compounds. The true share with any hit is near 1.8%.

SMILES	GSTO1 inh	LYPLA2 inh	PME-1 primary	Fam108B counter	LYPLA1 counter	PAD4 FP inh	GSTO1 confirm
Oc1ccc(C[C@@H]2CNCCN2CC2(c3ccccc3)CC2)cc1	4.8	-2.3	0.8	-0.4	0.9	6.4	/
c1ccc2c(C3CCO3)cccc2c1 (stereo not given)	/	-4.3	3.1	/	-2.7	-0.2	/
CCN(CC)c1ccc(NS(=O)(=O)c2ccc3c(c2)oc(=O)n3C)c(C)c1	69.9*	0.6	-1.2	-0.2	2.6	-2.2	69.8*
CCN(CC)C(=O)c1cc([N+](=O)[O-])cc2c1-c1ccc([N+](=O)[O-])cc1C2=C(C#N)C#N	38.0*	-1.5	5.1	7.6	-2.2	-2.9	24.8
NC1=NC(=O)/C(=C\c2cc([N+](=O)[O-])ccc2Cl)S1	45.8*	-3.4	-1.2	-2.9	5.0	4.4	10.5
CCOc1cccc(CNc2ccc(O)cc2)c1OCc1ccc(Cl)cc1Cl	78.1*	11.1	23.2	16.9	-1.0	-3.3	9.6
COCCC(=O)N1CCC(Oc2ccc(C(=O)N(C)C3CCCCC3)cc2)CC1	-4.8	-2.3	-2.5	-0.6	-1.4	-0.3	/
NC(=O)C1CCN(C(=O)COCc2cc(-c3ccc4c(c3)OCO4)on2)CC1	2.2	0.7	-0.6	-0.9	2.5	-5.7	/
O=C(CN1CCN(c2ccc(Cl)cc2)CC1)NCc1ccccc1	8.5	6.9	19.8	11.6	2.8	3.0	/
CCCn1c(CCC(=O)O)nc2cc(S(=O)(=O)N3CCCC3)ccc21	-42.5	-35.4	-34.0	-25.7	-16.4	-38.3	/
COc1ccc(NC(=O)CCN2CCN(S(=O)(=O)c3ccc(Br)cc3)CC2)cc1	71.0*	5.8	4.8	0.7	-0.3	0.6	5.7
CCCC[n+]1ccn(C2=C([O-])c3ccccc3C(=O)/C2=N\S(=O)(=O)c2ccc(Br)cc2)c1	78.3*	4.5	5.2	3.1	-1.5	-9.9	74.2*
CCc1ccc(C(=O)/C=C/Nc2ccc(S(=O)(=O)Nc3cnc4ccccc4n3)cc2)cc1	-3.4	1.7	3.5	-0.9	1.1	1.5	/
COc1ccc(C(=O)COC(=O)CN2C(=O)C3C4C=CC(C5CC45)C3C2=O)cc1 (stereo not given)	5.7	4.1	1.2	3.9	-0.6	-0.9	/
O=C1Nc2cc(S(=O)(=O)N3CCCC3)ccc2N2CCCC12 (stereo not given)	-1.8	-1.0	-3.0	-1.4	-3.1	-8.5	/
COc1ccc(NC(=O)C(OC(=O)c2ccc([N+](=O)[O-])o2)c2ccccc2)cc1Cl (stereo not given)	50.1*	-5.7	-3.1	7.6	-0.6	-12.2	10.0
Cc1c(C(=O)c2no[n+]([O-])c2C(=O)c2cnn(C)c2C)cnn1C	39.7*	5.5	-2.2	5.0	-0.5	5.7	24.7
COC(=O)c1ccccc1NC(=O)CN1CCC(C(=O)c2ccc3c(c2)OCCO3)CC1	5.0	7.3	0.5	-2.1	2.7	-4.2	/
CCOC(=O)NC1(NC2CCCCC2)Oc2ccccc2O1	51.7*	2.9	3.6	0.3	2.5	5.3	6.8
CCCCN1C(=S)NC[C@@H]1c1ccccc1	1.9	2.4	5.1	-2.4	2.4	-1.7	/
O=C(CSc1ccc(Cl)cc1)NC1=NN(c2ccccc2)C(=O)C1	42.1*	-0.8	7.7	5.2	-4.2	14.8*	6.0
Cc1ccccc1P(=O)(CO)c1ccccc1C	3.3	-1.4	-0.3	-4.9	1.0	-6.9	/
O=C(O)Cc1cc(I)c(Oc2ccc(O)c(I)c2)c(I)c1	62.2*	3.0	-2.4	10.2	-0.7	-6.9	56.5*
O=C(O)c1cccc(-n2cccc2/C=C2\SC(=O)N(Cc3ccccc3F)C2=O)c1	-8.3	-1.3	-0.8	-1.5	-2.7	0.9	/
COc1ccc(-n2nc3ccc(N)cc3n2)cc1Cl	53.1*	8.8	10.0	12.6	8.2	-3.8	48.9*
COC(=O)c1cccc(N2CCCC2=O)c1	-4.8	4.0	3.5	-1.9	-1.1	-6.5	/
CN(C)c1ccc(O)c2c1CC1CC3C(N(C)C)C(=O)C(C(N)=O)=C(O)[C@@]3(O)C(=O)C1=C2O (stereo not given in full)	48.0*	0.1	-3.4	3.4	-2.1	-3.0	20.0
